# Inconclusive results are not listed. Calls of active or inactive are those of the source.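 The calls were made as follows, unless noted: active = compound whose remaining NAD level is above about 45 nM (limit read from the data); inactive = the rest.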
# How the values were obtained:
# [1] = growth inhibition, single agent or in combination, cell-based, chromothripsis tumors, cisplatin or BGB combos (AID 1671449; in the data active = inhibition above about 80%;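 also: cells exposed for 96 hours; 0% = vehicle DMSO and 100% = killing by high DMSO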); conditions: LFS_MB_P medulloblastoma cells
# [2] = growth inhibition, single agent and combos, cell-based, chromothripsis tumors, cisplatin or BGB combos (AID 1671450; in the data active = inhibition above about 80%;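 also: cells exposed to compound for four days; 0% = vehicle DMSO and 100% = cell killing by high DMSO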); conditions: HDN33 neuroblastoma cells, stronger effect = higher value
# [3] = growth inhibition, single agents and combos, ICB984, cell-based, cisplatin or BGB combos, synergistic combos for chromothripsis tumors (AID 1671451; call rule not given here;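 also: cells exposed for 96 hours before readout; 0% = vehicle DMSO and 100% = killing by high DMSO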); conditions: ICB984 medulloblastoma cells, drug combinations, stronger effect = higher value
# [4] = growth inhibition, single agents and combos, LFS_MB_1R, cell-based, cisplatin or BGB combos, synergistic combos for chromothripsis tumors (AID 1671452; in the data active = inhibition above about 80%;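 also: cells exposed for 96 hours before readout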); conditions: LFS_MB_1R medulloblastoma cells, stronger effect = higher value
# [5] = growth inhibition, single agents and combos, HTB85, cell-based, BGB or cisplatin IC20 combos, synergistic combos for chromothripsis tumors (AID 1671453; in the data active = inhibition above about 80%;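 also: cells exposed for 96 hours before readout; 0% = vehicle DMSO and 100% = high DMSO killing control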); conditions: HTB85 osteosarcoma cells, drug combinations, stronger effect = higher value
# [6] = growth inhibition, single agents and combos, CRL2098, cell-based, BGB or cisplatin IC20 combos, synergistic combos for chromothripsis tumors (AID 1671454; in the data active = inhibition above about 80%;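 also: cells exposed for 96 h before readout; 0% = vehicle DMSO and 100% = killing by high DMSO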); conditions: CRL2098 osteosarcoma cells, drug combinations, stronger effect = higher value
# [7] = growth inhibition, single agents and combos, HD-MB03, cell-based, BGB or cisplatin IC20 combos, synergistic combos for chromothripsis tumors (AID 1671455; in the data active = inhibition above about 83%;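 also: 0% = vehicle DMSO and 100% = high DMSO as cytotoxic control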); conditions: HD-MB03 medulloblastoma cells, stronger effect = higher value
# [8] = growth inhibition, single agents and combos, UWB1.289, cell-based, BGB or cisplatin combos, synergistic combos for chromothripsis tumors (AID 1671456; in the data active = inhibition above about 80%;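 also: cells exposed to compound for four days; 0% = vehicle DMSO and 100% = killing by high DMSO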); conditions: UWB1.289 ovarian carcinoma cells, stronger effect = higher value
# [9] = growth inhibition, single agents and combos, LFS_MB_2R, cell-based, cisplatin combos, synergistic combos for chromothripsis tumors (AID 1671457; in the data active = inhibition above about 80%;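 also: cells exposed to compound for four days before readout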); conditions: LFS_MB_2R medulloblastoma cells, stronger effect = higher value
# [10] = growth inhibition, MDA-MB-436, cell-based, BGB or cisplatin combos, synergistic combos for chromothripsis tumors (AID 1671458; call rule not given here;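 also: cells exposed for 96 hours; 0% = vehicle DMSO and 100% = killing by high DMSO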); conditions: MDA-MB-436 breast carcinoma growth inhibition, drug combinations, stronger effect = higher value
# [11] = BT084 cell growth, single and combined drugs, ICGC_MB145, cisplatin and BGB IC40 combos (AID 1671461; in the data active = inhibition above about 80%;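 also: cells exposed to drugs for 96 hours; 0% = vehicle DMSO and 100% = high DMSO full killing control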); conditions: BT084 medulloblastoma cells, drug combinations, stronger effect = higher value
# [12] = RCMB18 cell growth, single agent and combined, cisplatin and BGB IC40 combos (AID 1671462; in the data active = inhibition above about 80%;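 also: cells exposed to compound for four days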); conditions: RCMB18 medulloblastoma cells, stronger effect = higher value
# [13] = CRL1545 cell growth, single agent and combined, cisplatin and BGB IC20 combos (AID 1671464; in the data active = inhibition above about 80%;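 also: cells exposed to compound for 96 hours before readout; 0% = vehicle DMSO and 100% = high DMSO killing control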); conditions: CRL1545 osteosarcoma cells, stronger effect = higher value
# [14] = compounds altering viability of human ES cells (AID 493140; call rule not given here;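 also: cells exposed to compounds for four days before counting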); conditions: human embryonic stem cell survival screen; stronger effect = higher value
# [15] = target: NAD(+) hydrolase SARM1 (Homo sapiens) (UniProt Q6SZW1); assay: blocking NAD cleavage by SARM1 SAM-TIR – cell lysate, NAD-Glo luminescence (AID 1508614); conditions: SAM-TIR HEK293T lysate NADase, at 1 µM, stronger effect = higher value;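 also: higher remaining NAD means stronger inhibition of SARM1 NADase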
# NAD(+) hydrolase SARM1 (Homo sapiens), sequence (Q6SZW1 whole entry, looked up, the tested form may be a part): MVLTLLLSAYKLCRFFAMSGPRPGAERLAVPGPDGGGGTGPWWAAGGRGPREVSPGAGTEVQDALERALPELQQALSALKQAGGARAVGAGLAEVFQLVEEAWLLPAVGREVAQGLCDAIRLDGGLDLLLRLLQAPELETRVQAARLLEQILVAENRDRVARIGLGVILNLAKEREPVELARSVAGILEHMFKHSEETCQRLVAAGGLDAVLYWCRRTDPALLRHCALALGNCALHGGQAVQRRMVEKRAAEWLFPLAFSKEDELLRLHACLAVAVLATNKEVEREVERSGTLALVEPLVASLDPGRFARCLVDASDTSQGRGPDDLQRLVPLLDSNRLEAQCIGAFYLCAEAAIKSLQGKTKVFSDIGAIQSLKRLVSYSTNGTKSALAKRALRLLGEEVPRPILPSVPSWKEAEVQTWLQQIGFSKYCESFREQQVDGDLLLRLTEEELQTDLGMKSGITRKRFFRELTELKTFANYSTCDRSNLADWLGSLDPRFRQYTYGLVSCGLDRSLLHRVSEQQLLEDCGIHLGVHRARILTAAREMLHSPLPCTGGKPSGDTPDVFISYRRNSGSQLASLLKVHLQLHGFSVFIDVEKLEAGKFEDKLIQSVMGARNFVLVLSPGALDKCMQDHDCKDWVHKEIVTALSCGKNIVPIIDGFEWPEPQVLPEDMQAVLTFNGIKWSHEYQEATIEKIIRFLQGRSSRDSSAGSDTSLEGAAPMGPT
# [16] = target: Mitogen-activated protein kinase 7 (Homo sapiens) (UniProt Q13164); assay: Gal4-ERK5 driven luciferase induction – cell-based, HTS, primary screen (AID 1508626;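 active = luciferase signal above three times the same-plate solvent-only control wells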;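 also: luciferase driven by Gal4-ERK5 fusion binding five Gal4 sites before minimal TATA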); conditions: HeLa Gal4-ERK5 transactivation, 18 h, at 5 µM, stronger effect = higher value
# Mitogen-activated protein kinase 7 (Homo sapiens), sequence (Q13164 whole entry, looked up, the tested form may be a part): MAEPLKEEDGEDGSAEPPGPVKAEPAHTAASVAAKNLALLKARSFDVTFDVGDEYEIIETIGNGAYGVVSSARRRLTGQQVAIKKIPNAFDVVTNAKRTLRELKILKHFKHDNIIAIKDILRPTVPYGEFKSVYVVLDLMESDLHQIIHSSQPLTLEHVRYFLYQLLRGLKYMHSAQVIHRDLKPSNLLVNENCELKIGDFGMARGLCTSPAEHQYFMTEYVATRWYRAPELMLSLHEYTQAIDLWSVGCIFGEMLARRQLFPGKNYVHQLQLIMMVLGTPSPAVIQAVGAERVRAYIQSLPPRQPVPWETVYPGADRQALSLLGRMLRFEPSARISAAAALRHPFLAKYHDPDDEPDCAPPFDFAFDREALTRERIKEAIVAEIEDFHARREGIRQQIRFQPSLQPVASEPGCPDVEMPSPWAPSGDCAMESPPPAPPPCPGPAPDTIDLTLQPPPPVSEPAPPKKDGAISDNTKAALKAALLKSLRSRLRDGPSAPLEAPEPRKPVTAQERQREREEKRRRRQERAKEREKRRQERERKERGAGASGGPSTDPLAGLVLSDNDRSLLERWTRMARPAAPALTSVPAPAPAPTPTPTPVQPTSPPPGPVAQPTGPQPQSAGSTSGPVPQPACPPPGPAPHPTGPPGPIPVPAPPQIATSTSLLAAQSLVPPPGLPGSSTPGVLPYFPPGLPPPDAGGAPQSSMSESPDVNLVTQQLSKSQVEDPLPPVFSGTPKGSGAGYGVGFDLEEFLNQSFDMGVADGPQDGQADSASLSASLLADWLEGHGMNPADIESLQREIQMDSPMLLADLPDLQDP
# [17] = target: ATP-dependent translocase ABCB1 (Homo sapiens) (UniProt P08183); assay: P-glycoprotein substrate transport blockade – cell-based (AID 377; in the data active = fluorescence slope change above about 50%); conditions: MDR1-expressing cells, fluorescent substrate accumulation slope; stronger effect = higher value; concentration not given here
# ATP-dependent translocase ABCB1 (Homo sapiens), sequence (P08183 whole entry, looked up): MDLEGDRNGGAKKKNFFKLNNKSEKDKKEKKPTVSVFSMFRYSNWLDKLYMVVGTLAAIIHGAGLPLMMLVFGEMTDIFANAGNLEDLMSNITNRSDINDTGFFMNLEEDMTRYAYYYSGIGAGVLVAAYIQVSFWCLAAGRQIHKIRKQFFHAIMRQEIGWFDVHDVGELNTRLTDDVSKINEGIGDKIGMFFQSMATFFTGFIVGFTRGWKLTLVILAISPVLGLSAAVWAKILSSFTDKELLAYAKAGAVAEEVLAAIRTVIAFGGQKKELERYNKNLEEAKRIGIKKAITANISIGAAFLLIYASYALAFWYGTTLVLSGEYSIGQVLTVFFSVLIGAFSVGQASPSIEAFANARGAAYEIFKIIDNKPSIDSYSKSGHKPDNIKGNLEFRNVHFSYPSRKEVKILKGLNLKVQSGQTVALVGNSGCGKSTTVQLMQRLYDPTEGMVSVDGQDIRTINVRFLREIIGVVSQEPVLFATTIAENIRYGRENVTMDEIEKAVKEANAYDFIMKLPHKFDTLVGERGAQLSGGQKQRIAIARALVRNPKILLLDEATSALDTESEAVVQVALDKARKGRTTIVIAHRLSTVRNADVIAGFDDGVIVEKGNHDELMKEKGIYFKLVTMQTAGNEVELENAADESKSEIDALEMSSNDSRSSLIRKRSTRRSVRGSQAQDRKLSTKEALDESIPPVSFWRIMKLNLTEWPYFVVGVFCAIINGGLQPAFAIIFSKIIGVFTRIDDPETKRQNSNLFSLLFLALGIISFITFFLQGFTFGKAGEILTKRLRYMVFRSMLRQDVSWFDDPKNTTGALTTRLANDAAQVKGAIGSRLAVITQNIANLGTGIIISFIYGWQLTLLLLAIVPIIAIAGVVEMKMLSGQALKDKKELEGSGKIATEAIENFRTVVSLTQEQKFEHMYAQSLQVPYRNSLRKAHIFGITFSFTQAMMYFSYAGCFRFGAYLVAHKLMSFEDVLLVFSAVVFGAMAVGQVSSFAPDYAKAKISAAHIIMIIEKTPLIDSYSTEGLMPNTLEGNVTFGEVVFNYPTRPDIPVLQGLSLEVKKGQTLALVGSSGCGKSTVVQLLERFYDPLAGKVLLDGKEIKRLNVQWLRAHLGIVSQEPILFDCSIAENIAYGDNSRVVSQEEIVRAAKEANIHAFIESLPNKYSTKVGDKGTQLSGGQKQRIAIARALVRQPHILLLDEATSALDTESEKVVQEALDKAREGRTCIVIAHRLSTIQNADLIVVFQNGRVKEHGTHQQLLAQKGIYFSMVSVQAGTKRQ
# [18] = measured here: combination with BGB IC40, at 0.05 µM
# [19] = measured here: with BGB IC20 combination, at 0.5 µM
# [20] = measured here: with cisplatin IC20 combination, at 0.5 µM
# [21] = measured here: combination with cisplatin, at 0.5 µM
# [22] = measured here: combination with cisplatin, at 5 µM
smiles,measurement,setting,value
O=c1[nH]c(=O)n([C@H]2C[C@H](O)[C@@H](CO)O2)cc1Br,inhibition,"[1]; at 0.5 µM, stronger effect = higher value",27% (inactive)
same,inhibition,"[1]; measured here: combination with BGB IC20, at 0.005 µM",-4.77%
same,inhibition,"[1]; measured here: combination with BGB IC40, at 0.005 µM",-39.7%
same,inhibition,[1]; [18],-12.1%
same,inhibition,"[1]; measured here: combination with cisplatin, at 0.5 µM, stronger effect = higher value",74.8%
same,inhibition,"[1]; measured here: combination with cisplatin, at 5 µM, stronger effect = higher value",-36%
same,inhibition,"[2]; BGB combo, at 5 µM",11.2%
same,inhibition,[2]; at 0.5 µM,21.5% (inactive)
same,inhibition,"[2]; cisplatin combo, at 5 µM",2.65%
same,inhibition,[2]; [19],31.8%
same,inhibition,[2]; [20],4.43%
same,inhibition,"[2]; single agent, at 5 µM",17%
same,inhibition,"[3]; BGB IC20 combo, at 0.005 µM",-12.2%
same,inhibition,"[3]; BGB IC40 combo, at 0.005 µM",-50%
same,inhibition,"[3]; BGB IC40 combo, at 0.05 µM",-16.9%
same,inhibition,[3]; at 0.5 µM,-24.2% (inactive)
same,inhibition,"[3]; cisplatin combo, at 0.05 µM",-21.6%
same,inhibition,"[3]; cisplatin combo, at 0.5 µM",-35.3%
same,inhibition,"[3]; cisplatin combo, at 5 µM",-5.29%
same,inhibition,"[3]; measured here: 5 uM single agent, at 5 µM",-6.23%
same,inhibition,[4]; at 0.5 µM,-8.78% (inactive)
same,inhibition,[4]; [18],-9.5%
same,inhibition,[4]; [21],-3.13%
same,inhibition,[4]; [22],18.2%
same,inhibition,[5]; at 0.5 µM,-5% (inactive)
same,inhibition,"[5]; measured here: with BGB IC20, at 0.5 µM",-14.3%
same,inhibition,"[5]; measured here: with BGB IC20, at 5 µM",-8.79%
same,inhibition,"[5]; measured here: with cisplatin IC20, at 0.5 µM",-8.95%
same,inhibition,"[5]; measured here: with cisplatin IC20, at 5 µM",4.02%
same,inhibition,"[5]; single agent, at 5 µM",9.21%
same,inhibition,[6]; at 0.5 µM,-34.2% (inactive)
same,inhibition,"[6]; measured here: combination with BGB at IC20, at 0.5 µM",-5.25%
same,inhibition,"[6]; measured here: combination with cisplatin at IC20, at 0.5 µM",-22.4%
same,inhibition,[7]; at 0.5 µM,14.2% (inactive)
same,inhibition,"[7]; measured here: combo with BGB at IC20, at 0.5 µM",14.5%
same,inhibition,"[7]; measured here: combo with cisplatin at IC20, at 0.5 µM",32.3%
same,inhibition,[8]; at 0.5 µM,3.4% (inactive)
same,inhibition,"[8]; measured here: inhibition with BGB combination, at 0.05 µM",-18.3%
same,inhibition,"[8]; measured here: inhibition with cisplatin combination, at 0.05 µM",-5.15%
same,inhibition,[9]; at 0.5 µM,-21.2% (inactive)
same,inhibition,[9]; [21],-22.2%
same,inhibition,[9]; [22],-17.4%
same,inhibition,[10]; at 0.5 µM,-4.92% (inactive)
same,inhibition,"[10]; measured here: BGB combination, at 0.5 µM",-11.6%
same,inhibition,"[10]; measured here: BGB combination, at 5 µM",-22.5%
same,inhibition,"[10]; measured here: cisplatin combination, at 0.5 µM",-2.86%
same,inhibition,"[10]; measured here: cisplatin combination, at 5 µM",-6.5%
same,inhibition,[11]; at 0.5 µM,-8.02% (inactive)
same,inhibition,"[11]; cisplatin combination, at 0.5 µM",3.56%
same,inhibition,"[11]; cisplatin combination, at 5 µM",-1.86%
same,inhibition,"[11]; measured here: BGB IC40 combination 0.05 uM, at 0.05 µM",-20.2%
same,inhibition,"[11]; single agent, at 5 µM",-7.12%
same,inhibition,[12]; at 0.5 µM,-10.5% (inactive)
same,inhibition,"[12]; cisplatin combo, at 5 µM",28.1%
same,inhibition,"[12]; measured here: BGB IC40 combination, at 0.05 µM",-19.3%
same,inhibition,[12]; [21],32.5%
same,inhibition,"[12]; single agent, at 5 µM",-34.1%
same,inhibition,[13]; at 0.5 µM,8.96% (inactive)
same,inhibition,[13]; [19],3.57%
same,inhibition,[13]; [20],11.6%
same,inhibition,"[13]; single agent, at 0.05 µM",-0.752%
same,inhibition,"[13]; single agent, at 5 µM",41.5%
CC(C)(C)NC[C@H](O)COc1cccc2c1CCCC2=O,survival,[14],3.08 (inactive)
same,remaining NAD,[15],10 nM (inactive)
same,luciferase signal,[16],88 AU (inactive)
CC(=O)OCC(=O)[C@@]1(O)CC[C@H]2[C@@H]3CCC4=CC(=O)C=C[C@]4(C)[C@@]3(F)[C@@H](O)C[C@@]21C,survival,[14],8 (inactive)
same,remaining NAD,[15],10 nM (inactive)
Cc1ncc(C[n+]2csc(CCO)c2C)c(N)n1,fluorescence slope change,[17],80.3% (active)
same,survival,[14],12.6 (inactive)
same,remaining NAD,[15],10 nM (inactive)
same,luciferase signal,[16],44 AU (inactive)
Cc1ccc(Nc2c(F)cccc2Cl)c(CC(=O)O)c1,remaining NAD,[15],10 nM (inactive)
CC(=O)OCC(=O)[C@@]1(OC(C)=O)[C@@H](C)C[C@H]2[C@@H]3C[C@H](F)C4=CC(=O)C=C[C@]4(C)[C@@]3(F)[C@@H](O)C[C@@]21C,survival,[14],6.42 (inactive)
same,remaining NAD,[15],10 nM (inactive)
CCN(CC)C(=O)/C(C#N)=C/c1cc(O)c(O)c([N+](=O)[O-])c1,remaining NAD,[15],10 nM (inactive)
C=C1C[C@H]2[C@@H]3C=C(C)C4=CC(=O)CC[C@]4(C)[C@H]3CC[C@]2(C)[C@@]1(OC(C)=O)C(C)=O,remaining NAD,[15],15 nM (inactive)
same,luciferase signal,[16],64 AU (inactive)
CCOc1ccccc1OCCN[C@H](C)Cc1ccc(OC)c(S(N)(=O)=O)c1,remaining NAD,[15],10 nM (inactive)
CCN[C@H]1CN(CCCOC)S(=O)(=O)c2sc(S(N)(=O)=O)cc21,survival,[14],9.25 (inactive)
same,remaining NAD,[15],10 nM (inactive)
CC1(C)[C@@H](OC(=O)CCC(=O)O)CC[C@]2(C)[C@H]3C(=O)C=C4[C@@H]5C[C@@](C)(C(=O)O)CC[C@]5(C)CC[C@@]4(C)[C@]3(C)CC[C@@H]12,fluorescence slope change,[17],123% (active)
same,survival,[14],4.33 (inactive)
same,remaining NAD,[15],10 nM (inactive)
same,luciferase signal,[16],60 AU (inactive)
OCCOCCN1CCN(C(c2ccccc2)c2ccc(Cl)cc2)CC1 (centres undefined),fluorescence slope change,[17],127% (active)
same,survival,[14],12.3 (inactive)
C=CCNC(N)=S,remaining NAD,[15],10 nM (inactive)
C[C@H](NCCc1ccc(O)cc1)[C@H](O)c1ccc(O)cc1,fluorescence slope change,[17],27.4% (inactive)
same,survival,[14],5.58 (inactive)
same,luciferase signal,[16],96 AU (inactive)
CC(C)(CO)[C@@H](O)C(=O)NCCCO,survival,[14],26.3 (inactive)
same,remaining NAD,[15],10 nM (inactive)
C#C[C@]1(OC(C)=O)CC[C@H]2[C@@H]3CCC4=C[C@@H](OC(C)=O)CC[C@@H]4[C@H]3CC[C@@]21C,survival,[14],3.67 (inactive)
same,remaining NAD,[15],10 nM (inactive)
same,luciferase signal,[16],64 AU (inactive)
O=C(O)COC(=O)Cc1ccccc1Nc1c(Cl)cccc1Cl,survival,[14],18.6 (inactive)
same,remaining NAD,[15],10 nM (inactive)
CC(=O)[C@H]1CC[C@H]2[C@@H]3C=CC4=CC(=O)CC[C@@]4(C)[C@@H]3CC[C@]12C,survival,[14],6.67 (inactive)
same,remaining NAD,[15],10 nM (inactive)
CC[C@H](c1ccc(O)cc1)[C@@H](CC)c1ccc(O)cc1,remaining NAD,[15],10 nM (inactive)
CC(=O)N(CC(O)CO)c1c(I)c(C(=O)NCC(O)CO)c(I)c(C(=O)NCC(O)CO)c1I (centres undefined),survival,[14],14.3 (inactive)
same,remaining NAD,[15],10 nM (inactive)
C#CC1(O)CC[C@H]2[C@@H]3CCC4=CCCC[C@@H]4[C@H]3CC[C@@]21C (some centres undefined),fluorescence slope change,[17],88.5% (active)
same,luciferase signal,[16],80 AU (inactive)

# — PubChem BioAssay
